TGFb inhibitor: blocks TGF-b signaling; actives 1.2% (n = 410,000); HepG2 CAGA-GFP TGF-b/SMAD3 reporter, GFP fluorescence, 18 h; TGF-beta stimulated, 500 pg/mL final; Potency, µM (titrated, usually from 46.1 µM), usual class: inhibitors; further: nearly all actives have a fitted effect of over 65% in size
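TGF-beta reporter screen: HEPG2 CAGA-GFP, 1% FBS, 500 pg/mL TGF-beta final, 18 h; per-cell GFP summed per well; curves fitted and categorized by class.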
TDP1 cell CPT: growth inhibition of DT40 Tdp1-/-;hTDP1 cells with camptothecin (screen for TDP1 inhibitors). chicken DT40 Tdp1-/-;hTDP1 cells + 20 nM CPT, ATP luminescence, 48 h. Potency, µM (doses to about 46.2 µM), hits mostly inhibitors. actives 12% (n = 420,000). AID 686979; further: nearly all actives have a fitted effect of over 55% in size
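Chicken DT40 Tdp1-/- cells complemented with human TDP1, 400 cells/well, exposed to compounds plus 20 nM camptothecin for at least 48 h at 37 C; viability read as ATP content by CellTiter-Glo luminescence.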
IL1B secr inh: inhibitors of inflammasome signaling (IL-1 beta secretion). THP-1 LPS/ATP IL-1B secretion, AlphaLISA, 16 h; active compounds read low. activity change, % at 57.5 µM. actives 4.7% (n = 360,000). AID 743279; in the data active means activity change below about -50%; inconclusive means mostly about -30% to -49%
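Secreted IL-1B measured by AlphaLISA bead assay after 16 h compound exposure of THP-1 cells; compounds (final up to 57.5 uM) added 1 h before LPS (250 ng/mL) and ATP (1.25 mM) stimulation; lower signal means less secretion.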
HepG2 tox: kills HepG2 cells in TGF-b inhibitor counter-screen; HepG2 CAGA-GFP viability, ATP luminescence, 18 h; Potency, µM (titrated, usually from 46.1 µM), most hits filed as cytotoxic; actives 0.76% (n = 410,000)
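HepG2 CAGA-GFP cells (1000/well, DMEM with 1% FBS) received compound, then TGF-beta at 500 pg/mL final, and were incubated 18 hours at 37 degrees C. Viability was read by CellTiter-Glo luminescence. Media-only wells were set as complete cell-killing and DMSO as no toxicity.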
TDP1 cell noCPT: qHTS for Inhibitors of human tyrosyl-DNA phosphodiesterase 1 (TDP1): qHTS in cells in absence of CPT | DT40 Tdp1-/- hTDP1 cells, no CPT, ATP luminescence, 48 h | Potency, µM (top dose mostly 46.2 µM), usual class: inhibitors | actives 15% (n = 420,000) | AID 686978, 2013; further: nearly all actives have a fitted effect of over 55% in size
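Luminescent ATP content (CellTiter-Glo) served as the growth readout. Knockout chicken DT40 cells expressing human TDP1 were exposed to compounds without camptothecin for a minimum 48 hr at 37 °C.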
ASM inhibitor: blocks human secretory acid sphingomyelinase; actives 0.006% (n = 340,000); placental ASM, HMU-PC fluorogenic substrate, 60 min; Potency, µM (highest dose often 57.5 µM), most hits filed as inhibitors; P17405
Target sequence (P17405 47-631 limits assumed): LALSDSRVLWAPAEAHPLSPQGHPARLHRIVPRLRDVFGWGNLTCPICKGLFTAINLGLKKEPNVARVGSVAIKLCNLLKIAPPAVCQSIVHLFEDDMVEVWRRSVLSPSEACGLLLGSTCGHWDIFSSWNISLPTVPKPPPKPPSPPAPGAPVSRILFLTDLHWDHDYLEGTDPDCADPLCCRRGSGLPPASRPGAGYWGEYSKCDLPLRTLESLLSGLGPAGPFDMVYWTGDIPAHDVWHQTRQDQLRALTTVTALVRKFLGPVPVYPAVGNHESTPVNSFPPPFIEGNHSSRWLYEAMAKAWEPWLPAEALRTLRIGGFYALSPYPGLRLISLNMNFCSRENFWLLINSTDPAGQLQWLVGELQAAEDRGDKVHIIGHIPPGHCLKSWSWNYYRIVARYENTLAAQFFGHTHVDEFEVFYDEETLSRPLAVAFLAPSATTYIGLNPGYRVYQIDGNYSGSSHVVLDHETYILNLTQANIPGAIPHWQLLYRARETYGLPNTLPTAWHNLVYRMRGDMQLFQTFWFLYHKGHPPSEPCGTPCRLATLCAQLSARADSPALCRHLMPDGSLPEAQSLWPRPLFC
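qHTS format. ASM enzyme prepared from human placenta hydrolyses the fluorogenic substrate HMU-PC0 (9 uM final) over 60 min at 37 °C after a 10 min compound preincubation.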
Each line names hits and unclear results; the compound was inactive in the other large screens. Shown are actives, neighbours in structure and some others; about 19% of the full set was active somewhere. Unless noted, the call rests on the fitted dose curve; in most records, active means well fitted curve in the direction sought with a large enough effect; inconclusive means small, poorly fitted or top-dose-only effect, or another doubt; inactive means no such curve, though single readings can be large; an effect the other way counts as inactive or inconclusive.

O=C1CCCc2ccccc2N1Cc1ccc(F)cc1	TDP1 cell CPT 12µM, TDP1 cell noCPT inconclusive
O=C(NC(=S)Nc1cccc([N+](=O)[O-])c1)C1CCCC1	none
N#C/C(=C\c1coc2ccccc2c1=O)C(N)=S	TDP1 cell CPT inconclusive, TDP1 cell noCPT 14.6µM
CC(=O)Nc1cc(-c2ccc(N3CCN(C)CC3)cc2)cn2c(-c3ccccc3)cnc12	TDP1 cell CPT 21µM, TDP1 cell noCPT 16µM (no result: IL1B secr inh, ASM inhibitor)
COc1cc(OC)cc(-c2c(-c3cccs3)c3cc(-c4ccc(C(N)=O)cc4)ccc3n2C)c1	TDP1 cell CPT inconclusive, TDP1 cell noCPT 16.4µM
COc1cccc(/C=C2\SC(=S)N(CCC(=O)NC3C=CS(=O)(=O)C3)C2=O)c1 (centres undefined)	TGFb inhibitor inconclusive, TDP1 cell CPT inconclusive, IL1B secr inh -67, TDP1 cell noCPT inconclusive
Cc1cccc(NC(=O)CSc2nc(-c3ccco3)nc3cc(=O)[nH]n23)c1	TGFb inhibitor inconclusive (no result: IL1B secr inh, ASM inhibitor)
Cc1sc(NC(=O)CCS(=O)(=O)c2ccccc2)c(C#N)c1C	TDP1 cell CPT 23µM, TDP1 cell noCPT inconclusive
O=C1NC(=Nc2ccccc2)S/C1=C\c1cccs1	TDP1 cell CPT inconclusive, TDP1 cell noCPT inconclusive
Cc1ccccc1C(=O)N1CCC[C@H]1C(=O)N1CCC[C@H]1C(=O)NCc1ccccn1	none (no result: TGFb inhibitor, HepG2 tox, ASM inhibitor)
Cc1ccc2nc(N(Cc3cccnc3)C(=O)CCS(=O)(=O)c3ccccc3)sc2c1	TDP1 cell CPT inconclusive, TDP1 cell noCPT 16µM (no result: IL1B secr inh, ASM inhibitor)
COc1ccc(/C=C/C(=O)C2CC2)cc1Cn1nc(C)c([N+](=O)[O-])c1C	TDP1 cell CPT inconclusive, IL1B secr inh -110, TDP1 cell noCPT inconclusive, ASM inhibitor inconclusive
Cc1cccc(OCCNc2ccc(C(F)(F)F)cc2[N+](=O)[O-])c1	none
O=C1C2CCCN2C(=S)N1c1cc(Cl)ccc1Cl (centres undefined)	IL1B secr inh -66
COc1ccc(NC(=O)c2cncc(Br)c2)cc1S(=O)(=O)N1CCCCC1	TDP1 cell CPT inconclusive, TDP1 cell noCPT 21µM
O=C1C=C(c2cccc(O)c2)C[C@@H](c2ccc(F)cc2)C1	TDP1 cell CPT 21µM, TDP1 cell noCPT inconclusive
CC(C)CNc1ncnc2c1ncn2[C@H]1CN(Cc2ccc(Cl)cc2)C[C@@H](CO)O1	TDP1 cell CPT inconclusive, TDP1 cell noCPT inconclusive (no result: ASM inhibitor)
CCOC(=O)C1CCN(S(=O)(=O)c2ccc3c(c2)CCCN3C(C)=O)CC1	none
COc1ccc(N2CCC(CNC(=S)Nc3cc(C)cc(C)c3)C2)cc1 (centres undefined)	TGFb inhibitor inconclusive, TDP1 cell CPT inconclusive, IL1B secr inh -91, TDP1 cell noCPT 15µM
Cc1cc(C)cc(OCC(O)CN2CCN(C(=O)c3ccco3)CC2)c1 (centres undefined)	none
CCOC(=O)CC(=O)CSc1nc2c(sc(=S)n2-c2ccc(OCC)cc2)c(=O)[nH]1	TGFb inhibitor inconclusive, IL1B secr inh -53, TDP1 cell noCPT inconclusive
Cc1ccc(NC(=O)Nc2cccnc2)cc1NC(=O)Nc1cccnc1	TDP1 cell CPT 13µM, TDP1 cell noCPT 9.2µM
COc1ccc(C(C)C)cc1S(=O)(=O)N1CCN(c2ccccc2)CC1	TGFb inhibitor inconclusive, TDP1 cell CPT inconclusive
COc1ccc(-c2cc3c(=O)n(CC(=O)NCCCN4CCN(Cc5ccccc5)CC4)ncn3n2)cc1	TDP1 cell CPT 9.2µM, TDP1 cell noCPT 5.17µM
CCCC[C@@H]1C[C@H]1[C@@H](NC(=O)c1ccco1)c1ccccc1C(F)(F)F	TGFb inhibitor inconclusive, TDP1 cell CPT inconclusive, TDP1 cell noCPT inconclusive
Cc1ccc(Sc2ccc(CN3CCCC3)cc2[N+](=O)[O-])cc1	TGFb inhibitor inconclusive, TDP1 cell CPT 6.51µM, TDP1 cell noCPT 5.8µM
COc1ccc(N2CCN(C(=O)c3cc4c(s3)-c3ccccc3OC4)CC2)cc1	none
COc1ccccc1N1CCN(C(c2ccccc2)c2nnnn2Cc2ccccc2)CC1 (centres undefined)	TDP1 cell CPT 14.1µM, TDP1 cell noCPT 15.8µM (no result: IL1B secr inh, ASM inhibitor)
O=C(N/N=C/c1ccccn1)c1ccc(Br)o1	TGFb inhibitor inconclusive, TDP1 cell CPT inconclusive, TDP1 cell noCPT inconclusive
CC1(C)CC(C(=O)Nc2ccccc2)C(=O)O1 (centres undefined)	none
COC(=O)c1ccc2nc(-c3ccc(OC)c(OC)c3)c(Cc3ccc(C)cc3)n2c1	TGFb inhibitor inconclusive, TDP1 cell CPT inconclusive, TDP1 cell noCPT 20.6µM (no result: ASM inhibitor)
COc1ccc(N2CCN(C(=O)CCS(=O)(=O)c3ccc4c(c3)NC(=O)CO4)CC2)cc1	TDP1 cell CPT inconclusive, TDP1 cell noCPT 16.4µM
COc1ccc(OC)c(S(=O)(=O)N2CCC(C(=O)Nc3ccc(C)c(C)c3)CC2)c1	TDP1 cell CPT 16µM, TDP1 cell noCPT 21µM
CCn1nnc2cc(C(=O)Nc3cccc(Cl)c3C)ccc21	TDP1 cell CPT inconclusive, TDP1 cell noCPT 16µM (no result: IL1B secr inh, ASM inhibitor)
CN1CC[C@]2(CCN3CCc4c(oc5ccccc45)[C@@H]3C2)N(C)C1=O	TDP1 cell CPT inconclusive, TDP1 cell noCPT 18.4µM
CC(C)=CCC/C(C)=C/CNC(=O)C[C@H]1C[C@H](C(=O)N2CCOCC2)[C@@]2(CCC3CCCC3)c3[nH]c4cc(-c5ccco5)ccc4c3CCN2C1=O	TGFb inhibitor inconclusive, TDP1 cell CPT 18µM, TDP1 cell noCPT inconclusive
O=C(OCC(=O)N1CCOCC1)c1ccccc1OCc1ccc(Cl)cc1	TDP1 cell noCPT inconclusive
Cc1cc(C)c(S(=O)(=O)N2CCN(C(=O)CC(C)n3nc(C)nc3C)CC2)c(C)c1 (centres undefined)	TDP1 cell CPT inconclusive (no result: ASM inhibitor)
Cc1c2cnn(CC(=O)NCCCN3CCCCC3)c(=O)c2c(C)n1Cc1ccccc1	none
CC(=O)NCCNC(=O)C1(C)Cc2c(-c3ccc(C(N)=O)cc3)ccnc2O1 (centres undefined)	none (no result: ASM inhibitor)
O=C(Nc1ccc(Br)cc1)C1OCCc2ccccc21 (centres undefined)	none
COc1ccc(-c2cccc([C@H]3[C@@H]4C=CC[C@@H](C)[C@@H]4C(=O)N3Cc3ccccc3)c2)cc1	TGFb inhibitor inconclusive, TDP1 cell CPT 23.1µM, TDP1 cell noCPT 20.6µM

Screening results deposited in PubChem by National Center for Advancing Translational Sciences (NCATS).
